# About 79,000 compounds went through this panel and 15% of them were active in at least one assay; those are over-represented in the sample as a whole. Values without a mark were called inactive. The source made the active and inactive calls. No stated cut-off is given here; in the data, active means growth inhibition above about 70%; inactive means the rest.
# Columns and labels:
# [1] = NCI Yeast Anticancer Drug Screen. Data for the rad50 strain (AID 155);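 further: 0% = growth of vehicle-only cultures of the same strain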; conditions: S. cerevisiae rad50 strain growth inhibition, stronger effect = higher value
# Method in brief: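 Compounds were tested on a yeast strain with an engineered DNA damage repair alteration; the reported value is growth inhibition normalised to vehicle treatment.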
# [2] = NCI Yeast Anticancer Drug Screen. Data for the mec2-1 strain (AID 157); conditions: S. cerevisiae mec2-1 strain, stronger effect = higher value
# Method in brief: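 Vehicle-treated cultures served as reference for growth inhibition of compound-exposed mec2-1 yeast.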
# [3] = NCI Yeast Anticancer Drug Screen. Data for the sgs1 mgt1 strain (AID 161);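 further: 0% = growth of cultures given vehicle only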; conditions: S. cerevisiae sgs1 mgt1 strain, stronger effect = higher value
# Method in brief: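 Genetically altered yeast, compound exposure, growth inhibition relative to vehicle.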
# [4] = NCI Yeast Anticancer Drug Screen. Data for the cln2 rad14 strain (AID 165);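 further: 0% = growth equal to vehicle treated cultures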; conditions: S. cerevisiae cln2 rad14 strain, stronger effect = higher value
# Method in brief: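 Each compound was tested on cln2 rad14 yeast. Inhibition of growth was calculated against vehicle-exposed controls.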
# [5] = NCI Yeast Anticancer Drug Screen. Data for the bub3 strain (AID 167); conditions: S. cerevisiae bub3 mutant strain, stronger effect = higher value
# Method in brief: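 Growth of a checkpoint-deficient yeast mutant is measured after compound exposure. Values represent inhibition relative to vehicle.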
# [6] = NCI Yeast Anticancer Drug Screen. Data for the mlh1 rad18 strain (AID 175); conditions: S. cerevisiae mlh1 rad18 strain growth inhibition, stronger effect = higher value
# Method in brief: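 Vehicle-treated cultures served as the reference for growth inhibition in a yeast strain carrying DNA damage repair alterations exposed to each compound.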
# [7] = at 5.0 µM (retest, dose inferred, filed as 0.5)
# [8] = at 50.0 µM (retest, dose inferred, filed as 5.0)
Compound,"growth inhibition [1, 7]","growth inhibition [1, 8]",growth inhibition ([1]; at 50.0 µM),"growth inhibition [2, 7]","growth inhibition [2, 8]",growth inhibition ([2]; at 50.0 µM),"growth inhibition [3, 7]","growth inhibition [3, 8]",growth inhibition ([3]; at 50.0 µM),"growth inhibition [4, 7]","growth inhibition [4, 8]",growth inhibition ([4]; at 50.0 µM),"growth inhibition [5, 7]","growth inhibition [5, 8]",growth inhibition ([5]; at 50.0 µM),"growth inhibition [6, 7]","growth inhibition [6, 8]",growth inhibition ([6]; at 50.0 µM)
O=C(Nc1cccc(NC(=O)c2cc(=O)c3ccccc3o2)n1)c1cc(=O)c2ccccc2o1,34%,34%,62.6%,13%,13%,14.9%,-4%,-4%,21.7%,21%,21%,24.2%,15%,15%,58.5%,24%,24%,67.3%
COc1cc2c(cc1O)-c1c(cnn1-c1ccc([N+](=O)[O-])cc1)CCC2,7%,56%,79% (active),4%,27%,91.9% (active),4%,38%,85.6% (active),3%,52%,73% (active),0%,3%,93.2% (active),17%,71% (active),94.8% (active)
C=C1CCCCC1C(C(=O)O)(c1ccccc1)c1ccccc1 (stereo not given),77% (active),98% (active),98.7% (active),71% (active),99% (active),99.3% (active),79% (active),99% (active),99.3% (active),72% (active),99% (active),99.3% (active),51%,99% (active),98.2% (active),92% (active),99% (active),99.5% (active)
c1c[n+](CCC2CCCCC2)ccn1,-15%,6%,89% (active),-14%,-23%,97% (active),-33%,-21%,94.3% (active),-26%,10%,73.1% (active),-6%,28%,63.7%,-28%,3%,69.5%
CCN(C(=O)c1ccccc1C)C(c1ccccc1)P(=O)(c1ccccc1)c1ccccc1 (stereo not given),61%,99% (active),78.6% (active),67%,98% (active),86.3% (active),28%,98% (active),87.7% (active),54%,98% (active),53.8%,61%,96% (active),87.2% (active),61%,99% (active),84.7% (active)
COc1cccc2c1N[S@](=O)S2,-12%,95% (active),86.9% (active),-12%,94% (active),90.2% (active),1%,68%,77.9% (active),-2%,33%,30%,1%,95% (active),95.5% (active),-11%,77% (active),69.9%
CCC(CC)N(CCNc1cc(OC)cc2cccnc12)CC(C)C,7%,7%,60.8%,1%,0%,26%,4%,12%,53.6%,9%,-6%,49.5%,4%,11%,57%,4%,10%,67.8%
O=C1CN(Cc2ccc(Cl)cc2)CC(=O)N2Cc3ccccc3CN12,4%,-3%,-16.2%,-4%,-6%,-13.8%,4%,-13%,-13.2%,-2%,1%,5.1%,6%,6%,64.2%,-4%,-3%,-11%
Cn1cnc([N+](=O)[O-])c1Sc1nc2ccccc2s1,57%,96% (active),91.3% (active),38%,98% (active),92.3% (active),51%,97% (active),92.1% (active),35%,74% (active),90.7% (active),45%,97% (active),91.4% (active),64%,98% (active),90% (active)
N#C/C(=C\c1cccnc1)c1csc2ccccc12,2%,86% (active),95.3% (active),8%,91% (active),88.8% (active),2%,85% (active),75.2% (active),1%,83% (active),73% (active),1%,83% (active),94.2% (active),-5%,88% (active),94.4% (active)
O=[N+]([O-])c1ccc2c(c1)/C(=N\O)c1cc(Br)ccc1-2,14%,39%,91.4% (active),5%,24%,71% (active),13%,33%,67.2%,-2%,14%,35.4%,-5%,3%,13.7%,10%,29%,96.8% (active)
c1ccc2c(c1)Nc1ccc3ccccc3c1S2,3%,-1%,47.8%,-50%,3%,15.2%,-1%,13%,41.5%,4%,-12%,-39.9%,30%,3%,48.6%,3%,13%,66.5%
COC(=O)c1nc(=S)[nH]c(C(=O)OC)c1C(=O)c1ccc(O)c(OC)c1,-6%,95% (active),98.5% (active),-7%,97% (active),78.3% (active),-16%,96% (active),98.4% (active),-4%,90% (active),47%,1%,96% (active),84.3% (active),7%,97% (active),96.3% (active)
CC(C)SC(=S)Nc1ccc(Cl)c([N+](=O)[O-])c1,25%,99% (active),99.3% (active),15%,99% (active),99.6% (active),18%,100% (active),99.5% (active),2%,99% (active),99.2% (active),12%,99% (active),99.5% (active),30%,99% (active),99.4% (active)
O=C(CCN1CCN(c2cccc(Cl)c2)CC1)N1CCc2c([nH]c3ccccc23)C1c1cccnc1 (stereo not given),17%,17%,90.4% (active),10%,10%,92% (active),8%,8%,90.4% (active),9%,9%,92% (active),8%,8%,91.3% (active),23%,23%,89.7% (active)
COc1ccccc1C(C)c1ccc2ccccc2c1C(=O)O (stereo not given),11%,91% (active),94.6% (active),2%,93% (active),94% (active),1%,90% (active),95% (active),7%,93% (active),96.1% (active),-6%,87% (active),93.4% (active),2%,94% (active),96% (active)
C=CCOC(=O)OCCCO,0%,-3%,91.7% (active),-1%,-1%,99.2% (active),2%,-1%,97.2% (active),-5%,2%,95.8% (active),-1%,-3%,98.8% (active),-1%,-1%,95.5% (active)
COc1cc(C(=O)[O][Sn]([c]2ccccc2)([c]2ccccc2)[c]2ccccc2)cc(OC)c1OC,100% (active),99% (active),98.6% (active),100% (active),100% (active),99.2% (active),99% (active),99% (active),98.5% (active),99% (active),99% (active),89.2% (active),99% (active),99% (active),97% (active),99% (active),99% (active),98.3% (active)
C1=C(c2ccccc2)C(=Nc2ccccc2)SC1=Nc1ccccc1,52%,100% (active),99% (active),46%,100% (active),99.5% (active),32%,99% (active),99.5% (active),33%,99% (active),99.3% (active),53%,99% (active),99% (active),38%,99% (active),99.5% (active)
Cn1cnc(=S)c2[nH]cnc21,-1%,-2%,10.9%,-3%,-4%,-0.45%,-2%,-5%,-4.55%,-2%,-4%,59.6%,0%,-5%,-8.5%,-4%,-1%,4.05%

# — PubChem BioAssay (NCI)
